Experiment [1] is described as follows: optical density shifts of acrAB sulA E. coli – strain DRC41, OD650, 48 h, E. coli filamentation inducer project, primary screen (AID 1152).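 Also: E. coli MC1000 strain DRC41 lacking acrAB efflux pump and sulA.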 The following applies: higher = more signal, called active from +8 up or from −8 down.
The nature of experiment [2]: probe aLefty1 binding on compound microarray – biochemical, small-molecule microarray, 635/667 nm fluorescence, primary screen (AID 1153).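 Also: score merges spot fluorescence with signal-to-noise ratio from the scanned slide images.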 The following applies: higher = more signal.
The nature of experiment [3]: plasmodial surface anion channel blockers, osmotic lysis – cell-based, P. falciparum Indochina, OD700, 1 h, primary screen (AID 1154). The following applies: P. falciparum Indochina infected RBC osmotic lysis, higher = more signal, called active from +8 up or from −8 down.
Experiment [4] can be described thus: plasmodial surface anion channel blockers, osmotic lysis – cell-based, P. falciparum Indochina, OD700, 2 h, primary screen (AID 1155).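 Also: lysis reports solute entry through the parasite surface anion channel PSAC.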 The note with it: P. falciparum Indochina infected erythrocytes, higher = more signal, called active from +8 up or from −8 down.
Experiment [5] can be described thus: changes in parasitized red cell lysis, either direction – P. falciparum Indochina, OD700, 3 h, PSAC antagonist project, primary screen (AID 1156). The note with it: P. falciparum-infected erythrocytes, osmotic lysis, higher = more signal, called active from +8 up or from −8 down.
Experiment [6] can be described thus: plasmodial surface anion channel blockers, osmotic lysis – cell-based, P. falciparum Indochina, OD700, 18 h, primary screen (AID 1157). The note with it: P. falciparum Indochina infected erythrocytes, osmotic lysis OD700, 18 h; higher = more signal, called active from +8 up or from −8 down.
Experiment [7] is described as follows: S6 kinase pathway phospho-S6 level changes – cell-based, A549, cytoblot, luminescence, serum-stimulated, primary screen (AID 1158).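 Also: serum-stimulated A549 lung adenocarcinoma cells; signal is phosphorylated S6 detected by cytoblot immunostaining with HRP secondary.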 The note with it: 5 h, higher = more signal.
Experiment [8] has as its target NADPH oxidase 2 (Homo sapiens) (UniProt P04839). Nature of the experiment: compounds shifting NOX2 Amplex Red fluorescence – cell-based, HEK293-NOX2, PMA-stimulated, NOX inhibitor project, primary screen (AID 1159). Also: test concentration not given here. The note with it: 45 min, higher = more signal, called active from +8 up or from −8 down.
Experiment [9] has as its target NADPH oxidase 4 (Homo sapiens) (UniProt Q9NPH5). Nature of the experiment: compounds shifting NOX4 Amplex Red fluorescence – cell-based, HEK293-NOX4, tetracycline-induced, NOX inhibitor project, primary screen (AID 1160). The note with it: HEK293-NOX4, Amplex Red H2O2 fluorescence, 45 min; higher = more signal, called active from +8 up or from −8 down.
Experiment [10] deals with NADPH oxidase 5 (Homo sapiens) (UniProt Q96PH1). Nature of the experiment: compounds shifting NOX5 Amplex Red fluorescence – cell-based, HEK293-NOX5, NOX inhibitor project, primary screen (AID 1161). The note with it: HEK293-NOX5, ionomycin, 45 min, higher = more signal.
Sequence of NADPH oxidase 5 (Homo sapiens) (Q96PH1 whole entry, looked up): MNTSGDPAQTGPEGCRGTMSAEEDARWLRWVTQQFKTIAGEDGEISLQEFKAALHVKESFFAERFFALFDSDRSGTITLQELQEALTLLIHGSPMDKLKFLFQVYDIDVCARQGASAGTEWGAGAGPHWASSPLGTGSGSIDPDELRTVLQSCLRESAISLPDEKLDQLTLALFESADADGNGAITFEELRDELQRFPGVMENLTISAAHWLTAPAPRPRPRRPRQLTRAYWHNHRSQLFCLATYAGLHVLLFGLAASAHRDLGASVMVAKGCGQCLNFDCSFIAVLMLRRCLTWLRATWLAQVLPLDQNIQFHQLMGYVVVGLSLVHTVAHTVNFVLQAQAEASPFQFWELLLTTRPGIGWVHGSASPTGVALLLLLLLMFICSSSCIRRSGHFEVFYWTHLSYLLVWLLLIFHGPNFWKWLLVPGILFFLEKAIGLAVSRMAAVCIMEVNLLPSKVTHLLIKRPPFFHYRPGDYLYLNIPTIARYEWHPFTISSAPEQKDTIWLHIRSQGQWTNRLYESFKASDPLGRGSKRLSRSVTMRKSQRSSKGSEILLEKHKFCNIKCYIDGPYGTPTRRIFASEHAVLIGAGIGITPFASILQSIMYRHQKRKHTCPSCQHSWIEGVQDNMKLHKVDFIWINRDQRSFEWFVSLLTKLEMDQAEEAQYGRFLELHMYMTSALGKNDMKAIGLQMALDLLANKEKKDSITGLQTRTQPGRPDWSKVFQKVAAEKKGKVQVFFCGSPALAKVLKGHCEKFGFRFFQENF

Activity calls are given as the source filed them.

Sequence of NADPH oxidase 2 (Homo sapiens) (P04839 whole entry, looked up): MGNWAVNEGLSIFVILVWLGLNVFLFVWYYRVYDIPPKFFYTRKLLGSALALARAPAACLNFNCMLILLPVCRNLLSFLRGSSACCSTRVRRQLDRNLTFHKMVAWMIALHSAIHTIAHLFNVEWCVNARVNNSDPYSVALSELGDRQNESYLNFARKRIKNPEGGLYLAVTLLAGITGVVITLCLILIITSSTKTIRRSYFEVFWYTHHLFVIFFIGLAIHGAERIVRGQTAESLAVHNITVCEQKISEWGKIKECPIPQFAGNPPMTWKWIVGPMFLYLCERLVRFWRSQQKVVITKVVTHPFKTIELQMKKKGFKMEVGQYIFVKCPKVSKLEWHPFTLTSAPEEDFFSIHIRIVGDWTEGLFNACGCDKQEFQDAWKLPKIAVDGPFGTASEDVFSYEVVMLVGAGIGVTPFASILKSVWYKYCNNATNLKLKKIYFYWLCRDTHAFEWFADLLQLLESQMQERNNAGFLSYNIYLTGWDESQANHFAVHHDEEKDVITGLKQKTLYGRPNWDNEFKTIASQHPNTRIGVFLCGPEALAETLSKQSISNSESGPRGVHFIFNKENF
Sequence of NADPH oxidase 4 (Homo sapiens) (Q9NPH5 whole entry, looked up): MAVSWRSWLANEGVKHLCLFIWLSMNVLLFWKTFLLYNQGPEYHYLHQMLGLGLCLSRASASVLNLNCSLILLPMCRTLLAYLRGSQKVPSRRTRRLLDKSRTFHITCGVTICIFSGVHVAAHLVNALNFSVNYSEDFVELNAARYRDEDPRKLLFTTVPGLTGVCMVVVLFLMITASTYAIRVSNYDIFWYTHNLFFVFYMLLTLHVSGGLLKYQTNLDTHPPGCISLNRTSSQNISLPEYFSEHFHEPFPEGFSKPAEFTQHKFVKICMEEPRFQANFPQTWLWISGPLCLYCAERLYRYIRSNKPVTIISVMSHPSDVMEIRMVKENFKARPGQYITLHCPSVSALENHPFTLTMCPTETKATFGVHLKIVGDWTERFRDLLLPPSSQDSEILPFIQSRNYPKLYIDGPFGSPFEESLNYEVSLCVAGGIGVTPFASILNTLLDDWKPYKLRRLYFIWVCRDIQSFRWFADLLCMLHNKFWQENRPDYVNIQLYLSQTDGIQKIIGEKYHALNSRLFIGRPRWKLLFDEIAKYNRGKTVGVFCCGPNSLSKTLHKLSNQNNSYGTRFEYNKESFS

On to `C=C(CCCC)C(=O)CC[C@H](OC(=O)c1cccnc1)c1ccccc1OCCO`, for which the z-score in [1] was 0.853 (inactive); in [3] it was 16 (active); in experiment [4], 1.6 (inactive); in experiment [5] it was 0.232 (inactive); in experiment [6], -0.674 (inactive); in experiment [7], 1.28. Besides, the z-score is -1.2 (inactive) in experiment [8], -0.324 (inactive) in [9] and -2.33 in experiment [10]. In experiment [2], the composite z-score was -0.012.

For `NCCCCCNC(=O)[C@@H]1C[C@@H]2C(=O)N[C@@H](Cc3ccccc3)C(=O)N2[C@@H]1c1cccc(OCCO)c1`, the z-score was -0.389 (inactive) in experiment [1]; 3.51 (inactive) in experiment [3]; 0.418 (inactive) in experiment [4]; 1.18 (inactive) in experiment [5]; 0.351 (inactive) in experiment [6]; -0.0201 in experiment [7]. In addition, the z-score was 2.11 (inactive) in experiment [8], -0.729 (inactive) in experiment [9] and 0.832 in experiment [10]. In addition, the composite z-score in experiment [2] is -0.101.

As to `COc1ccc(C(=O)Nc2ccc(CN3C(=O)[C@@]4(O[C@@H](CCO)[C@H]([Si](C)(C)c5ccc(OC)cc5)[C@H]4C)c4ccccc43)cc2)cc1`, the z-score in experiment [1] is -1.11 (inactive); in experiment [3], 25.1 (active); in experiment [4] it was 13.2 (active); in experiment [5], 1.6 (inactive); in [6], 1.75 (inactive); in [7], -0.483. The z-score in experiment [8] was -6.53 (inactive); in experiment [9], -2.48 (inactive); in experiment [10] it was -0.954. This compound also displayed a composite z-score in experiment [2] of 0.155.

For the compound `COc1ccc(C(=O)Nc2ccc(CN3C(=O)[C@@]4(O[C@@H](CCn5cc([C@H](O)c6ccccc6)nn5)[C@H]([Si](C)(C)c5ccc(OC)cc5)[C@H]4C)c4ccccc43)cc2)cc1`, the z-score in [1] was -0.203 (inactive); in experiment [3] it was 19.8 (active); in [4], 5.6 (inactive); in experiment [5], 2.08 (inactive); in [6], 1.43 (inactive); in experiment [7], 0.134. Besides, the z-score in [8] is 0.295 (inactive); in experiment [9], 0.709 (inactive); in experiment [10] it was 2.2. In experiment [2], the composite z-score stood at 0.191.

Regarding `[N-]=[N+]=NCc1ccccc1C[C@]1(C(=O)N2CCOCC2)N=C(c2ccc(OCCCO)cc2)O[C@H]1c1ccccc1N=[N+]=[N-]`, the z-score in [1] was 0.97 (inactive); in [3], 30 (active); in experiment [4] it was 25.3 (active); in experiment [5], 2.34 (inactive); in [6], 1.92 (inactive); in [7], 1.73. Moreover, the z-score is -6.05 (inactive) in experiment [8], -2.96 (inactive) in experiment [9] and -2.7 in experiment [10]. The compound also returned a composite z-score in [2] of 0.043.

Consider `COCCOC(=O)N1C(=O)[C@@]2(c3cc(C#CCCO)ccc31)[C@H](C(=O)N1CCc3cc(OC)c(OC)cc3C1)[C@H]1C(=O)O[C@H](c3ccccc3)[C@H](c3ccccc3)N1[C@@H]2c1ccc(O)cc1`, for which the z-score in experiment [1] is 0.38 (inactive); in experiment [3] it was 1.49 (inactive); in experiment [4], 0.349 (inactive); in experiment [5], 0.262 (inactive); in [6], 0.222 (inactive); in experiment [7] it was 0.113. Moreover, the z-score in [8] was 1.26 (inactive); in experiment [9], 0.706 (inactive); in experiment [10], 1.29. Further, in experiment [2], the composite z-score amounted to 0.88.

In the case of `CC[C@@H]1C=C(C(=O)O)[C@H](c2ccco2)N1S(=O)(=O)c1ccc(C)cc1`, the z-score in experiment [1] was -0.0046 (inactive); in experiment [3], 1.96 (inactive); in experiment [4], 1.37 (inactive); in experiment [5], -0.0701 (inactive); in experiment [6] it was 0.953 (inactive); in [7] it was 0.123. The values for the z-score in experiment [8], in [9] and in experiment [10] were 0.152 (inactive), -0.589 (inactive) and -0.764, respectively. Moreover, the composite z-score in experiment [2] is -0.148.

Take `COc1ccc([C@H]2C[C@H]3C(Br)=C[C@@H]2C(=O)[C@]32CO2)cc1`: the z-score was 0.834 (inactive) in experiment [1]; 1.27 (inactive) in experiment [3]; 0.581 (inactive) in experiment [4]; 1.23 (inactive) in experiment [5]; 0.207 (inactive) in experiment [6]; -0.288 in experiment [7]. Also, the z-score was -0.0817 (inactive) in experiment [8], 0.106 (inactive) in [9] and -0.837 in [10]. For the same compound, in [2], the composite z-score is -0.294.

Turning to `O=C1C[C@]2(c3ccc([N+](=O)[O-])cc3)C(=O)N(CCN3CCOCC3)c3cc(CO)ccc3[C@H]2N1C1CCCCC1`, the z-score was 0.918 (inactive) in experiment [1]; 1.23 (inactive) in experiment [3]; -0.837 (inactive) in experiment [4]; -0.584 (inactive) in experiment [5]; -0.507 (inactive) in [6]; 1.51 in experiment [7]. Moreover, the z-score in experiment [8] was -0.791 (inactive); in experiment [9], -0.0781 (inactive); in [10], 1.18. Moreover, in [2], the composite z-score was -0.0108.

On to `CN1C(=O)C2C=CC(C(O)c3ccc(-c4ccccc4)s3)N(N(c3ccccc3)c3ccccc3)C2C1=O` (stereo not given), for which the z-score in [1] is -0.562 (inactive); in [3], 3.38 (inactive); in [4], 2.19 (inactive); in [5] it was 0.977 (inactive); in experiment [6], 1.32 (inactive); in experiment [7], -1.12. In addition, the z-score in [8] is 1.1 (inactive); in [9] it was 0.963 (inactive); in experiment [10] it was -1.15. Further, the composite z-score in [2] was 0.2.

Regarding `O=C1O[C@H](c2ccccc2)[C@H](c2ccccc2)N2[C@H]1[C@@H](C(=O)N1CCN(c3ncccn3)CC1)[C@]1(C(=O)Nc3ccc(C#CC4=CCCCC4)cc31)[C@H]2c1ccc(O)cc1`, the z-score in experiment [1] was 0.635 (inactive); in experiment [3], 0.706 (inactive); in experiment [4], 0.574 (inactive); in experiment [5], -0.313 (inactive); in [6], 1.01 (inactive); in experiment [7], 0.538. In addition, the z-score is 0.852 (inactive) in experiment [8], 0.537 (inactive) in experiment [9] and 0.837 in [10]. Moreover, the composite z-score in [2] was 0.396.

As for `COc1ccc(C(O)C2C=CC3C(=O)NC(=O)C3N2Nc2ccccn2)c2ccccc12` (stereo not given), the z-score in [1] is -1.07 (inactive); in experiment [3], 0.496 (inactive); in experiment [4], 0.437 (inactive); in experiment [5], -0.139 (inactive); in experiment [6] it was 0.977 (inactive); in experiment [7] it was -0.841. In addition, the values for the z-score in experiment [8], in experiment [9] and in experiment [10] were -0.387 (inactive), -3.5 (inactive) and -2.08, respectively. In addition, the composite z-score in [2] was -0.0625.
